# ± gives the standard deviation of the averaged measurements. The full data set covers some 6,200 targets. This sample favours those with the largest changes.
# How the values were obtained:
# Test in all cases: NP40-soluble protein abundance relative to vehicle (solubility fold change) (ratio); higher = more soluble protein in presence of AMP-PNP
# A0A087WUT6|O60841 = biological target: T1, A0A087WUT6|O60841 (UniProt O60841)
# T1 sequence (whole entry): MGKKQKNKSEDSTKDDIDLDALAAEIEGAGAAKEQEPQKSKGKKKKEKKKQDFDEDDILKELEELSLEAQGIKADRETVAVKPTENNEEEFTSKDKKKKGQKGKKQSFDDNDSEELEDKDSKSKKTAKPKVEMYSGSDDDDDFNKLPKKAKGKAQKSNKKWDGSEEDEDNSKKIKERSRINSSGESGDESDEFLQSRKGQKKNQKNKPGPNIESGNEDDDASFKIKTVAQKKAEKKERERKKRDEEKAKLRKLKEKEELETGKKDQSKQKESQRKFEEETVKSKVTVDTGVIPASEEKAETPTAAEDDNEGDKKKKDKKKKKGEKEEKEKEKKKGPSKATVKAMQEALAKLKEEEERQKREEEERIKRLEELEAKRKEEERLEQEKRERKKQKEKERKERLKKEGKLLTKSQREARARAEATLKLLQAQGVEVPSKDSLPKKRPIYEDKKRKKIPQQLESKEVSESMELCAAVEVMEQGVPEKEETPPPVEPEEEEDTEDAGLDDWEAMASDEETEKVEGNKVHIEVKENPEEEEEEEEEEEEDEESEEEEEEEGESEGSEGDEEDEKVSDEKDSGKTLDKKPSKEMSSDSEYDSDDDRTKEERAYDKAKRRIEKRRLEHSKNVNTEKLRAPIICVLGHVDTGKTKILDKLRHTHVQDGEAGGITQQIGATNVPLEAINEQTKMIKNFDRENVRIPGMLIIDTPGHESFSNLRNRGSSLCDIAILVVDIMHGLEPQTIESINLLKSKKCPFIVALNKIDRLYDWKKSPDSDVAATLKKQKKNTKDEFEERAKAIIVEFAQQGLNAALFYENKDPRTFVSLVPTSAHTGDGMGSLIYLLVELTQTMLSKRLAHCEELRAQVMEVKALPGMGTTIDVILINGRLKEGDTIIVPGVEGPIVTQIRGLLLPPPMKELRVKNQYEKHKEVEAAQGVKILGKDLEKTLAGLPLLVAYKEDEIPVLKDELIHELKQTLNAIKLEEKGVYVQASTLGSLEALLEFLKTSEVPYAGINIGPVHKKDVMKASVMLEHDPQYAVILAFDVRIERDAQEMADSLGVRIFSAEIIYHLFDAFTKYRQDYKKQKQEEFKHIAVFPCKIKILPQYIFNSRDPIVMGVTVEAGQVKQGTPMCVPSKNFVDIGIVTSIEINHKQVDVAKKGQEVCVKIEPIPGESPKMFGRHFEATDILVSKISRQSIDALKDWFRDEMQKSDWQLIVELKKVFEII
# Procedure, shortened: (§1)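 Eight concentrations, 0.1 to 10 mM, were tested on Jurkat crude lysate for 10 min at room temperature and then 3 min at 37 °C, in three independent experiments. The lysate was solubilised with 0.8% NP40 and benzonase, ultracentrifuged, and the supernatant TMT-labelled for LC-MS/MS. Each value is the fold change against the detergent-processed vehicle in its own replicate, from vsn-normalised intensities.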
# [1] = biological target: T2, A0A087WUU7|Q96GX5|Q96GX5-3|Q96GX5-2 (UniProt Q96GX5)
# T2 sequence (whole entry): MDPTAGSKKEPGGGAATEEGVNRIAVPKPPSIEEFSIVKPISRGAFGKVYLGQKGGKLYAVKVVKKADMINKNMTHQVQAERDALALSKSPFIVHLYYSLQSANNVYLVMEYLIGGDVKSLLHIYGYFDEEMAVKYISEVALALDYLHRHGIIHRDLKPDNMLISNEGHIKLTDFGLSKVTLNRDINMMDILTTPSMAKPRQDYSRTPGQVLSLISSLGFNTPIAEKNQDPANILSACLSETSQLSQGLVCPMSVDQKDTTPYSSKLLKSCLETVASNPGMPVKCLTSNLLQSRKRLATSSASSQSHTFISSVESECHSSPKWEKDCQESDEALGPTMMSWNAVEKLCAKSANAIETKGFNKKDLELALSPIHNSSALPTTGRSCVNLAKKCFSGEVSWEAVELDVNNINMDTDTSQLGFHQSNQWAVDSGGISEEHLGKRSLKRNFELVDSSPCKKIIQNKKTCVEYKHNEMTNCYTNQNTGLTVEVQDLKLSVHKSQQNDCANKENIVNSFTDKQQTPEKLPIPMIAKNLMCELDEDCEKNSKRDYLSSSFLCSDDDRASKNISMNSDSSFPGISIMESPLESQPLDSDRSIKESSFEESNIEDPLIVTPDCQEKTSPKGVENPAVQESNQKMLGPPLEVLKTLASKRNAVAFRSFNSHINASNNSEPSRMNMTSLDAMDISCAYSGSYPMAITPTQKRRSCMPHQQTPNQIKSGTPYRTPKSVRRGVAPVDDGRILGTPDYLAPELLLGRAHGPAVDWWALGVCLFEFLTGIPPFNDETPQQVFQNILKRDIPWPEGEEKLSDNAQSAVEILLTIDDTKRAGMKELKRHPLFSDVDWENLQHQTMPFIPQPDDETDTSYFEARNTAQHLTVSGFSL
# Procedure, shortened: as §1
# [2] = biological target: T3, A0A087WV73|P46087|P46087-2|P46087-4 (UniProt P46087)
# T3 sequence (whole entry): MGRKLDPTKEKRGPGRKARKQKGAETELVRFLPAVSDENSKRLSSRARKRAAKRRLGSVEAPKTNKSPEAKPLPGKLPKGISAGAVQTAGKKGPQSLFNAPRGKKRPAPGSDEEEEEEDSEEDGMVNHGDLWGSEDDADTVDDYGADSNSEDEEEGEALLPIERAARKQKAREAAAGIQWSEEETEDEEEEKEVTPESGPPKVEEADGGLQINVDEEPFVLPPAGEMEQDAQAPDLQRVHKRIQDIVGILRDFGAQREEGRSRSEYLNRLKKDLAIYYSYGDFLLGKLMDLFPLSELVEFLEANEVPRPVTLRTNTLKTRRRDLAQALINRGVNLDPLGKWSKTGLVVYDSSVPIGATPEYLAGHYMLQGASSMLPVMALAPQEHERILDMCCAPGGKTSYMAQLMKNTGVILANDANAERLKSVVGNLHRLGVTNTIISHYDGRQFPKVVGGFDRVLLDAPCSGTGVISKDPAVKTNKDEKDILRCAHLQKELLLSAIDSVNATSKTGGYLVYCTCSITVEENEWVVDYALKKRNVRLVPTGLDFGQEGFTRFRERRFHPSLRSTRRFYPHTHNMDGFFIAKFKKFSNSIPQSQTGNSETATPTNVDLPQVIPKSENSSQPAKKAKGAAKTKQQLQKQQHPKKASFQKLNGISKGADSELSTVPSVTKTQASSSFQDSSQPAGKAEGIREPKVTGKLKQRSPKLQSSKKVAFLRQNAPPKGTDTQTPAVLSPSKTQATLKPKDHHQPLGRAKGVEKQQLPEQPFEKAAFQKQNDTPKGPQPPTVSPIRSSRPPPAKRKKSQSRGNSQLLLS
# Procedure, shortened: as §1
# A0A087WW88|Q9UQN3 = A0A087WW88|Q9UQN3 (UniProt Q9UQN3)
# Procedure, shortened: as §1
# A0A087WWS1|Q96FV9 = biological target: T4, A0A087WWS1|Q96FV9 (UniProt Q96FV9)
# T4 sequence (whole entry): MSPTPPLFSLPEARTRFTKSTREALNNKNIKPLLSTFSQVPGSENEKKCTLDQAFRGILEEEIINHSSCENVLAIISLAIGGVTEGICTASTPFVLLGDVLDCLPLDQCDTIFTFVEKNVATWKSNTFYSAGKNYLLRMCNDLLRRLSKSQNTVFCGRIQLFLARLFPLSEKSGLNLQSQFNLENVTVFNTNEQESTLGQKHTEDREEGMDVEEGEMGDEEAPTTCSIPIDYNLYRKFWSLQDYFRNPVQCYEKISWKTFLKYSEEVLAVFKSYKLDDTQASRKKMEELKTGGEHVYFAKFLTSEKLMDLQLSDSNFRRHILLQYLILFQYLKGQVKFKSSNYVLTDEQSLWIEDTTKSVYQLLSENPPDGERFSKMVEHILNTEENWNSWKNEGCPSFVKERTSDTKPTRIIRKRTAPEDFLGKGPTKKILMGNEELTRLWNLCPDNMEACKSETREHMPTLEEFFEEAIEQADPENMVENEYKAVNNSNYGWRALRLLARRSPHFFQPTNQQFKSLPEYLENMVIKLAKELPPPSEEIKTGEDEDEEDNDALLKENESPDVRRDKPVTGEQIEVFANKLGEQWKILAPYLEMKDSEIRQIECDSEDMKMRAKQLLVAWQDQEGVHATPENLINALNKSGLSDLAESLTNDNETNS
# Procedure, shortened: as §1
# A0A087WW88|Q9UQN3, sequence (Q9UQN3 whole entry, one chain of several): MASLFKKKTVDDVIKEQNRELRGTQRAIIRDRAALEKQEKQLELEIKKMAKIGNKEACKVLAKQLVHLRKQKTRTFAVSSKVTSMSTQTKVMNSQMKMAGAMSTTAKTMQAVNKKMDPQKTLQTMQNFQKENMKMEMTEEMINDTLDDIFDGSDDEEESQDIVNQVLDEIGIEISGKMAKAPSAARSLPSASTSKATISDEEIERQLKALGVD
smiles,measurement,setting,value
Nc1ncnc2c1ncn2[C@@H]1O[C@H](COP(=O)(O)OP(=O)(O)NP(=O)(O)O)[C@@H](O)[C@H]1O [adenylyl imidodiphosphate],NP40-soluble protein abundance,A0A087WUT6|O60841; concentration: 6mM,1.01 ± 0.033
same,NP40-soluble protein abundance,A0A087WUT6|O60841; concentration: 8mM,1.004 ± 0.0073
same,NP40-soluble protein abundance,A0A087WUT6|O60841; concentration: 10mM,0.997 ± 0.035
same,NP40-soluble protein abundance,[1]; concentration: 1mM,1.01 ± 0.02
same,NP40-soluble protein abundance,[1]; concentration: 2mM,1.07 ± 0.036
same,NP40-soluble protein abundance,[1]; concentration: 4mM,1.01 ± 0.044
same,NP40-soluble protein abundance,[1]; concentration: 6mM,0.976 ± 0.023
same,NP40-soluble protein abundance,[1]; concentration: 8mM,0.967 ± 0.011
same,NP40-soluble protein abundance,[1]; concentration: 10mM,0.991 ± 0.04
same,NP40-soluble protein abundance,[2]; concentration: 1mM,1.04 ± 0.038
same,NP40-soluble protein abundance,[2]; concentration: 2mM,1.12 ± 0.068
same,NP40-soluble protein abundance,[2]; concentration: 4mM,1.17 ± 0.05
same,NP40-soluble protein abundance,[2]; concentration: 6mM,1.28 ± 0.067
same,NP40-soluble protein abundance,[2]; concentration: 8mM,1.34 ± 0.094
same,NP40-soluble protein abundance,[2]; concentration: 10mM,1.43 ± 0.093
same,NP40-soluble protein abundance,A0A087WW88|Q9UQN3; concentration: 1mM,1.03 ± 0.024
same,NP40-soluble protein abundance,A0A087WW88|Q9UQN3; concentration: 2mM,1.03 ± 0.0098
same,NP40-soluble protein abundance,A0A087WW88|Q9UQN3; concentration: 4mM,1.03 ± 0.03
same,NP40-soluble protein abundance,A0A087WW88|Q9UQN3; concentration: 6mM,1.04 ± 0.018
same,NP40-soluble protein abundance,A0A087WW88|Q9UQN3; concentration: 8mM,1.03 ± 0.042
same,NP40-soluble protein abundance,A0A087WW88|Q9UQN3; concentration: 10mM,1.03 ± 0.014
same,NP40-soluble protein abundance,A0A087WWS1|Q96FV9; concentration: 1mM,1.35 ± 0.15
same,NP40-soluble protein abundance,A0A087WWS1|Q96FV9; concentration: 2mM,1.52 ± 0.22
same,NP40-soluble protein abundance,A0A087WWS1|Q96FV9; concentration: 4mM,1.64 ± 0.29
same,NP40-soluble protein abundance,A0A087WWS1|Q96FV9; concentration: 6mM,1.86 ± 0.46
same,NP40-soluble protein abundance,A0A087WWS1|Q96FV9; concentration: 8mM,1.96 ± 0.56
same,NP40-soluble protein abundance,A0A087WWS1|Q96FV9; concentration: 10mM,2.2 ± 0.76

# Source: the supplement of paper PMC6411743
